Results as given in the supplement of paper PMC10849652.
About 7,900 targets were measured; listed, in parts, are those with a hit and a random draw of the rest. About 0.6% of all pairs of compound and target were hits. A number with no mark means an inactive call.

compound: C#Cc1cccc(Nc2ncnc3cc(OCCOC)c(OCCOC)cc23)c1 [erlotinib]; assay: log2 fold change, soluble protein after heating vs DMSO (PISA); higher = thermal stabilisation; K562 cells, 10 uM, 30 min; active = over 0.2 and 3.5 SD of the protein, either way, in both replicates (recomputed)
Summary of the method: (§1)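 Quantification of soluble protein used TMTpro 16plex LC-MS/MS, with channel sums equalised. Samples were the supernatant after 21,000xg for 90 min of pooled aliquots from K562 cells (2×10^6 cells/mL) treated with 10 μM compound for 30 min, heated for 3 min over 48°C-58°C, and extracted in PBS with 0.5% NP-40 at 4°C. Values, from duplicates, describe thermal stability against control samples on a log2 fold-change scale.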

Sequence of UniProt Q15417 (Q15417 whole entry, looked up): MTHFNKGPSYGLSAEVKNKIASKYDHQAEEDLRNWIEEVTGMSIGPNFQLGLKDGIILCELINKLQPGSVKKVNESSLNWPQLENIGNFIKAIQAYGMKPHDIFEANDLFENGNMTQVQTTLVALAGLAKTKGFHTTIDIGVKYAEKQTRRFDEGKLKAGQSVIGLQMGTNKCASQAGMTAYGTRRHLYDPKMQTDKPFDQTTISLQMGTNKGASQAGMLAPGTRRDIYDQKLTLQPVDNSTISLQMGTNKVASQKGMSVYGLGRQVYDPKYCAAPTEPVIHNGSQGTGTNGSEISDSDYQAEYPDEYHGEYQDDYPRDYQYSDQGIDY
Sequence of UniProt Q96KA5 (Q96KA5 whole entry, looked up): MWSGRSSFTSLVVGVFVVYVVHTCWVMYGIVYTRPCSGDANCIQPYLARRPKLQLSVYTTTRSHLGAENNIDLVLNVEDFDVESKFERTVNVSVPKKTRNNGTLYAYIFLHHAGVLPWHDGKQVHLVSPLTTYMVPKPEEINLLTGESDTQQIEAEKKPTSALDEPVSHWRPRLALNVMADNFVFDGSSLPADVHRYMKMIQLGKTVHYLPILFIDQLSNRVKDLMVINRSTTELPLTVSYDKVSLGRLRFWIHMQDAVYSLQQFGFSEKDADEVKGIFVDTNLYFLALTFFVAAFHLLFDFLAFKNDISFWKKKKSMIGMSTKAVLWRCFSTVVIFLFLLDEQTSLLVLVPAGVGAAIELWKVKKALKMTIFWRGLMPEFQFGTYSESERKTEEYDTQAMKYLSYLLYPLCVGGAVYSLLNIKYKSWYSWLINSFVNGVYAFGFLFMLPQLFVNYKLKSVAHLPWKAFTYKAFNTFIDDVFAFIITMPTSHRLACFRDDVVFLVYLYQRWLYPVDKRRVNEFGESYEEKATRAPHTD
Sequence of UniProt Q69YH5 (Q69YH5 whole entry, looked up): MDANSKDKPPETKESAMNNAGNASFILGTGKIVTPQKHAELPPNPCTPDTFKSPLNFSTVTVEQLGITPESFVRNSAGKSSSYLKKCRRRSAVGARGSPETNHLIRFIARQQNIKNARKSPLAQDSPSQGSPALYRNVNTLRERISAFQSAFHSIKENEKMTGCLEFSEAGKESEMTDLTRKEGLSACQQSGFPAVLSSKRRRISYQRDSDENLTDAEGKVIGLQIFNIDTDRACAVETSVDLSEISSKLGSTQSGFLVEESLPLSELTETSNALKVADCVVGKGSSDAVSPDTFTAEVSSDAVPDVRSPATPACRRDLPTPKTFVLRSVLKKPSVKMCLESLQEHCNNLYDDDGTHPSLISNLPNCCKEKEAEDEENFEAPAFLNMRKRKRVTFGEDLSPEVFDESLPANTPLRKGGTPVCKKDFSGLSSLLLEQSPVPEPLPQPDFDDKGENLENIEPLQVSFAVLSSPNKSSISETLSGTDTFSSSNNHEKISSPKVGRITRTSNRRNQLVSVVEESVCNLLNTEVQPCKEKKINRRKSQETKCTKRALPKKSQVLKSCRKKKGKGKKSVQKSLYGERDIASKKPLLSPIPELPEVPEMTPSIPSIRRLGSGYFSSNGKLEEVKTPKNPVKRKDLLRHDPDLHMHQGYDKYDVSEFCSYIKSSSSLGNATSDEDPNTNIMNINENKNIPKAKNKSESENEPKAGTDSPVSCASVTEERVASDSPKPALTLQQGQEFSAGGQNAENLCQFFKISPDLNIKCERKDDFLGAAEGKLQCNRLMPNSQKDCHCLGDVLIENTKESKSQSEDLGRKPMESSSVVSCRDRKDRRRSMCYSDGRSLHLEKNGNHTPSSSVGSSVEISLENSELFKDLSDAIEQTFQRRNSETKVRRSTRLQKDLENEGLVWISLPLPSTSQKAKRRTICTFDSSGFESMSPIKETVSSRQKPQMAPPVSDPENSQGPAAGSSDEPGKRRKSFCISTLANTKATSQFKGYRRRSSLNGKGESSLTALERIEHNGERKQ
Sequence of UniProt Q00535 (Q00535 whole entry, looked up): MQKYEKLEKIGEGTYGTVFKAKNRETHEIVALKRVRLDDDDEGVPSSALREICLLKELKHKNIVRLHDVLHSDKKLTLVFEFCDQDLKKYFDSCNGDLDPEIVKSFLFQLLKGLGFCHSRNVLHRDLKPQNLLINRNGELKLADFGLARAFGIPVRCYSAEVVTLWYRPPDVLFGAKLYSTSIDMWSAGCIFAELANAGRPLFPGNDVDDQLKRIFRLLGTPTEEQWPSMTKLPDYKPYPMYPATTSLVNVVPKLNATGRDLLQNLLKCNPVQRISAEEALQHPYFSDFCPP
Sequence of UniProt P46527 (P46527 whole entry, looked up): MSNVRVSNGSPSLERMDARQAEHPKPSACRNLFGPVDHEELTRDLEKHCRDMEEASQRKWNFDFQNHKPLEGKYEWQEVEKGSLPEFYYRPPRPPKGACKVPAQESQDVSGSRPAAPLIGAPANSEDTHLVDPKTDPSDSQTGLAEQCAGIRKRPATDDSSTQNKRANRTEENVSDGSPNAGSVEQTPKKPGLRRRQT
Sequence of UniProt Q9Y2V0 (Q9Y2V0 whole entry, looked up): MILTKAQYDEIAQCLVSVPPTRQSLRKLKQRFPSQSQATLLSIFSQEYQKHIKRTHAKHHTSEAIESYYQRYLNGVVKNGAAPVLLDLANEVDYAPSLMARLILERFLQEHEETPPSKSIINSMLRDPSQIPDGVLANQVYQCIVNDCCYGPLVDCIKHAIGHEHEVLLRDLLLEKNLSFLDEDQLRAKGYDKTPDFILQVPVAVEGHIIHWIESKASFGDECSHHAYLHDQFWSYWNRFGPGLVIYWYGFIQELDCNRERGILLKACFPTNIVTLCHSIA
Sequence of UniProt Q5BKX5 (Q5BKX5 whole entry, looked up): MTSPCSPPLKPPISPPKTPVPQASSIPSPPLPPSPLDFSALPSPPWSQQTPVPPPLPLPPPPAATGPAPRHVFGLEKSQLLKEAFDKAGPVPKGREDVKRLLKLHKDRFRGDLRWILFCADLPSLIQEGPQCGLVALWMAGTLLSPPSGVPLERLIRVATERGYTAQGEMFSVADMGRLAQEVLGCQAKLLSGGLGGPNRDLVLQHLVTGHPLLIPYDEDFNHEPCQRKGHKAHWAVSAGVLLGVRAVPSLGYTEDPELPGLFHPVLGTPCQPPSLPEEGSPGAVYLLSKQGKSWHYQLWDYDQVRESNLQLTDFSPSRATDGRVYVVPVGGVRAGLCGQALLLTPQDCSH
Sequence of UniProt Q00537 (Q00537 whole entry, looked up): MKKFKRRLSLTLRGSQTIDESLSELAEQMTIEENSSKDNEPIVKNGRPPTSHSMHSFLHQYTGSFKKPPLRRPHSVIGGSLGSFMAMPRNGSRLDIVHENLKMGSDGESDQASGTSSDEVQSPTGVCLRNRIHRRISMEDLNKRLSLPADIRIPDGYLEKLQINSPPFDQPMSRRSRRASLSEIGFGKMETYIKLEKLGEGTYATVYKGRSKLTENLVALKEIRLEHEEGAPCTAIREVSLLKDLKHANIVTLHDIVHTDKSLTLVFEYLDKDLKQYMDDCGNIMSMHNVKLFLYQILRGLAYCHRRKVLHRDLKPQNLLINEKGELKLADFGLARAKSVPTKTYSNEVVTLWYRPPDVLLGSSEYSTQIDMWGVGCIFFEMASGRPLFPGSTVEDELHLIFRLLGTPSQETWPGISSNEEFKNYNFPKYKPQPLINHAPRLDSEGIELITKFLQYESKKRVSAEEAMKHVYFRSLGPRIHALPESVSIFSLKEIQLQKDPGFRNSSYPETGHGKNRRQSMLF
Sequence of UniProt O75122 (O75122 whole entry, looked up): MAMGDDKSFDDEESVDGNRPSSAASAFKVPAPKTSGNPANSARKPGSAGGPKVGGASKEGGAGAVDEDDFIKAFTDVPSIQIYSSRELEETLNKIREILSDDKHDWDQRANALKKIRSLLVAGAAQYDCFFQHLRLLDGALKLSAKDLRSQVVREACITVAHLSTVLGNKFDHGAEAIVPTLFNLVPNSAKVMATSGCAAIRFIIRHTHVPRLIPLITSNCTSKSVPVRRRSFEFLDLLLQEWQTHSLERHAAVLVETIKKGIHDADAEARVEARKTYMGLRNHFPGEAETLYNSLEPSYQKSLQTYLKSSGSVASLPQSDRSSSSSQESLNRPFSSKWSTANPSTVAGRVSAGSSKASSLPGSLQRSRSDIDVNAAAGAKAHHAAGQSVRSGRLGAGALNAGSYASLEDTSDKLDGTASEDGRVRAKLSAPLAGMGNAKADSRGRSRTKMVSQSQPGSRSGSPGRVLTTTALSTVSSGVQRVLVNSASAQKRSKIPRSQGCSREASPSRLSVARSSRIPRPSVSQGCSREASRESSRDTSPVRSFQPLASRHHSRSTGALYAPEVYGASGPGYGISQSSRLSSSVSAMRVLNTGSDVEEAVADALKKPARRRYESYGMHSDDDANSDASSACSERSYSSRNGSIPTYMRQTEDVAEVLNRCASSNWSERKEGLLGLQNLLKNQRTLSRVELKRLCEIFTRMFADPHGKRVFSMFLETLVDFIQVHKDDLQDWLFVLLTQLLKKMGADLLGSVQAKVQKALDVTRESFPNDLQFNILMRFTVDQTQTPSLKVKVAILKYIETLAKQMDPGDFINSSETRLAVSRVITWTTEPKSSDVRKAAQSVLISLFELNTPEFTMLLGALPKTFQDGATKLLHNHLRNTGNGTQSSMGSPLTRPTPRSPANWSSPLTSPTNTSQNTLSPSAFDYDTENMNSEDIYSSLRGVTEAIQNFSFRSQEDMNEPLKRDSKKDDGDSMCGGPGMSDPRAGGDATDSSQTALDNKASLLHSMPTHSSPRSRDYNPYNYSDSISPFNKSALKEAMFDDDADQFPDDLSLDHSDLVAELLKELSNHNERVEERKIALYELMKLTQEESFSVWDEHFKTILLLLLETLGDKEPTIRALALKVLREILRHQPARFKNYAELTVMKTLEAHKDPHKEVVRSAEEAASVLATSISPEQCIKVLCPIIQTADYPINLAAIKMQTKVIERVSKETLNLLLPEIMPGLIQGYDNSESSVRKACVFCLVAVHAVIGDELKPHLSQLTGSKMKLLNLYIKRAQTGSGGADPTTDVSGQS
Sequence of UniProt P24311 (P24311 whole entry, looked up): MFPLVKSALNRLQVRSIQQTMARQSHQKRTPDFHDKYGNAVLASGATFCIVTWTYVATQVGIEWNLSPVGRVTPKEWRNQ
Sequence of UniProt Q14061 (Q14061 whole entry, looked up): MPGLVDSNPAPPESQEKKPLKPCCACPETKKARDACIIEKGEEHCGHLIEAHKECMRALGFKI

Row | Target | log2 fold change
1 | CLUH, A0A494C0R8 | -0.008
2 | CHAF1A (UniProt Q13111) | -0.046
3 | CLINT1 isoform 3 (UniProt Q14677) | 0.016
4 | CCNC (UniProt P24863) | -0.056
5 | CLPP (UniProt Q16740) | -0.025
6 | COX7B (UniProt P24311) | -0.022
7 | CLN5 (UniProt O75503) | 0.146
8 | CDK19 (UniProt Q9BWU1) | -0.2
9 | CAV2 (UniProt P51636) | -0.01
10 | CDK5 (UniProt Q00535) | -0.02
11 | CLTB (UniProt P09497) | 0.106
12 | COG2 (UniProt Q14746) | -0.082
13 | C15orf41 (UniProt Q9Y2V0) | 0.02
14 | CNOT4 isoform 9 (UniProt O95628) | -0.011
15 | C19orf54 (UniProt Q5BKX5) | -0.094
16 | CLASP2 (UniProt O75122) | 0.089
17 | CCND3 (UniProt P30281) | -0.028
18 | CDCA2 (UniProt Q69YH5) | 0.519 (active)

Row | Target | log2 fold change
19 | CDK2AP2 (UniProt O75956) | -0.142
20 | CD84 (UniProt Q9UIB8) | 0.131
21 | CDKN1B (UniProt P46527) | -0.076
22 | CORO2A (UniProt Q92828) | -0.035
23 | CLUH (UniProt O75153) | 0.08
24 | CNN3 (UniProt Q15417) | 0.013
25 | CDK17 isoform 2 (UniProt Q00537) | 0.086
26 | CENPE (UniProt Q02224) | 0.268
27 | CCNDBP1 (UniProt O95273) | 0.009
28 | CLSPN (UniProt Q9HAW4) | -0.09
29 | CLPTM1L (UniProt Q96KA5) | 0.011
30 | CMTM3 (UniProt Q96MX0) | 0.032
31 | CLN8 (UniProt Q9UBY8) | 0.012
32 | CDC25B isoform 4 (UniProt P30305) | -0.031
33 | CDK4 (UniProt P11802) | 0.075
34 | CLCN3 (UniProt P51790) | -0.024
35 | CEBPZOS (UniProt A8MTT3) | -0.017
36 | COX17 (UniProt Q14061) | -0.032

compound: C/C(=N\NC(=O)C1=CC(=CC=C1)S(=O)(=O)N2CCOCC2)/C3=C(C=CC(=C3)Cl)O; assay: as above
Summary of the method: as §1

Row | Target | log2 fold change
37 | CLUH, A0A494C0R8 | -0.081
38 | CHAF1A (UniProt Q13111) | -0.014
39 | CLINT1 isoform 3 (UniProt Q14677) | -0.134
40 | CCNC (UniProt P24863) | -0.077
41 | CLPP (UniProt Q16740) | 0.013
42 | COX7B (UniProt P24311) | 0.058
43 | CLN5 (UniProt O75503) | -0.049
44 | CDK19 (UniProt Q9BWU1) | -0.116
45 | CAV2 (UniProt P51636) | -0.066
46 | CDK5 (UniProt Q00535) | -0.009
47 | CLTB (UniProt P09497) | -0.042
48 | COG2 (UniProt Q14746) | -0.367
49 | C15orf41 (UniProt Q9Y2V0) | 0.017
50 | CNOT4 isoform 9 (UniProt O95628) | -0.022
51 | C19orf54 (UniProt Q5BKX5) | -0.054
52 | CLASP2 (UniProt O75122) | -0.078
53 | CCND3 (UniProt P30281) | -0.025
54 | CDCA2 (UniProt Q69YH5) | -0.46

Row | Target | log2 fold change
55 | CDK2AP2 (UniProt O75956) | -0.007
56 | CD84 (UniProt Q9UIB8) | 0.052
57 | CDKN1B (UniProt P46527) | 0.027
58 | CORO2A (UniProt Q92828) | 0.064
59 | CLUH (UniProt O75153) | 0
60 | CNN3 (UniProt Q15417) | 0.158
61 | CDK17 isoform 2 (UniProt Q00537) | 0.008
62 | CENPE (UniProt Q02224) | 0.525
63 | CCNDBP1 (UniProt O95273) | 0.191
64 | CLSPN (UniProt Q9HAW4) | -0.022
65 | CLPTM1L (UniProt Q96KA5) | 0.04
66 | CMTM3 (UniProt Q96MX0) | -0.055
67 | CLN8 (UniProt Q9UBY8) | 0.198
68 | CDC25B isoform 4 (UniProt P30305) | 0.117
69 | CDK4 (UniProt P11802) | -0.244
70 | CLCN3 (UniProt P51790) | 0.079
71 | CEBPZOS (UniProt A8MTT3) | 0.084
72 | COX17 (UniProt Q14061) | -0.064
